In all, about 16,000 compounds went through this assay and about 4,000 (25%) were called active. Not shown: some 26% with an inconclusive outcome. These entries were drawn from the full list. Values without a mark were called inactive. Calls follow the shape of the dose curve; as a rule, active = well fitted curve in the direction sought with a large enough effect; inconclusive = small, poorly fitted or top-dose-only effect, or effect the other way; inactive = no such curve, though single readings can be large or run the other way.
target: Cytochrome P450 2C9 (Homo sapiens) (UniProt P11712); assay: Cytochrome panel assay with activity outcomes; settings: recombinant CYP, pro-luciferin dealkylation, luminescence, p450-cyp2c9; series mostly up to 57.1 µM; activity, negative = inhibition: at the top concentration
Sequence (P11712 whole entry, looked up): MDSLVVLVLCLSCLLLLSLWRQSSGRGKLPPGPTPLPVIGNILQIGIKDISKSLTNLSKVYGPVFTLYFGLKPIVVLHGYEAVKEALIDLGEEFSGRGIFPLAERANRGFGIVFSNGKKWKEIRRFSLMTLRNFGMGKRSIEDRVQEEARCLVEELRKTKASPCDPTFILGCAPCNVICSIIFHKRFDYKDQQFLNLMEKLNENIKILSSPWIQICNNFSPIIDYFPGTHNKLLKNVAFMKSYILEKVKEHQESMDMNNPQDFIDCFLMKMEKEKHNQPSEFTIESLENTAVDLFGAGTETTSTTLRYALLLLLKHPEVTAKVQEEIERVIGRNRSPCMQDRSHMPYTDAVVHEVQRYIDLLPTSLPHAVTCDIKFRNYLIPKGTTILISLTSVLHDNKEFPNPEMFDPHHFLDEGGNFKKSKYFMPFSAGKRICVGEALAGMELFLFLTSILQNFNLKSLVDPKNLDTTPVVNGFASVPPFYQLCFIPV
% is scaled to controls: 0 for no effect and ±100 for the full control effect.

Row | Structure (SMILES) | activity, negative = inhibition | AC50
1 | Cc1ccccc1-n1nc2c(c1NC(=O)c1c(-c3ccccc3Cl)noc1C)CSC2 |  | 1.41 µM (active)
2 | COc1ccc(C=Nc2c(O)ccc3ccccc23)cc1OC | -1.31% [at 11.4 µM] | 
3 | CN(C)Cc1ccccc1-c1ccc2ncnc(N(C)C)c2c1 | 9.43% [at 2.29 µM] | 
4 | Cc1ccc(NS(=O)(=O)c2ccc(OCC(=O)Nc3cccc([N+](=O)[O-])c3)c(C)c2)cc1 |  | 1.26 µM (active)
5 | COc1ccc(N2CCN(C(CNC(=O)C3CCCCC3)c3cccnc3)CC2)cc1 (configuration not stated) | -14.1% | 
6 | O=C(Oc1ccccc1)N1CCC[C@@]2(CCN(c3ncccn3)C2)C1 |  | 10 µM (active)
7 | COc1cc(OC)cc(C(=O)Nn2cc(C(=O)N3CCN(C)CC3)c3ccccc3c2=O)c1 |  | 11.2 µM (active)
8 | C/C(CCN1CCc2nc(-c3ccccc3)c(-c3ccccc3)cc2C1)=N\O[C@@H](C)c1cn([C@@H]2COC[C@@H]2O)nn1 | -10.5% [at 11.4 µM] | 
9 | O=C(O)CNC(=O)c1ccccc1O | 1.11% [at 11.4 µM] | 
10 | COC(=O)C(NC(=O)c1ccc(F)cc1)(Nc1ncc(S(=O)(=O)c2ccc([N+](=O)[O-])cc2)s1)C(F)(F)F (configuration not stated) |  | 3.55 µM (active)
11 | FC(F)(F)c1cccc(-c2nc3nc(Cl)c(Cl)nc3[nH]2)c1 |  | 3.98 µM (active)
12 | O=P(O)(CCP(=O)(O)c1ccccc1)c1ccccc1 | 2.87% [at 11.4 µM] | 
13 | O=C(CSCc1ccccc1Cl)NNC(=S)Nc1ccccc1 |  | 2.51 µM (active)
14 | Clc1ccc(Cl)c(SCCCN2CCNCC2)c1 | -3.39% [at 11.4 µM] | 
15 | CN1CCN(c2ncc3ncc(=O)n(C[C@H]4CCCO4)c3n2)CC1 | -1.28% | 
16 | COc1ccc(-c2ccc3c(n2)CCCN3C[C@H](O)CN2CCCc3nc(C)c(C)cc32)cc1 |  | 3.98 µM (active)
17 | Cc1ccc(S(=O)(=O)N2CCN(C(=O)c3ccccc3)C2C(C)C)cc1 (configuration not stated) |  | 25.1 µM (active)
18 | Cc1cc(C)nc(Nc2n[nH]c(-c3cccc4ccccc34)n2)n1 | 23.5% | 
19 | CC(C)NC(=O)c1ccc2c(=O)n(Cc3ccco3)c(=S)[nH]c2c1 | -9.15% | 
20 | O=C(c1ccco1)N1CCN(C(=O)c2nn3cccnc3c2Cl)CC1 | -8.31% | 
21 | O=C(Nc1cccc(Cl)c1)Nn1cnnc1 | 8% [at 11.4 µM] | 
22 | CC(C)c1nnc(NC(=O)c2sc3ccccc3c2Cl)s1 |  | 12.6 µM (active)
23 | CCC[C@@H]1C[C@@]1(CCC)C(NS(=O)(=O)c1cccc2cccnc12)c1ccc(Cl)cc1 (some centres not stated) |  | 7.94 µM (active)
24 | CN(C)Cc1ccccc1-c1nccc(NCc2cccs2)n1 | 13.4% [at 2.29 µM] | 

Row | Structure (SMILES) | activity, negative = inhibition | AC50
25 | Cc1ccc(-c2csc3ncnc(NCCN4CCOCC4)c23)cc1 |  | 14.1 µM (active)
26 | COc1cccc(-c2cc(C(F)(F)F)n3ncc(S(=O)(=O)c4ccccc4)c3n2)c1 | -9.21% | 
27 | O=C(O)CC12C[C@H]3C[C@@H](CC(O)(C3)C1)C2 | -4.71% [at 11.4 µM] | 
28 | Cc1ccc(NC(=S)N2CCN(C3CCCCC3)CC2)cc1 | 4.46% | 
29 | O=C1CCCC2=C1C(c1ccc(OS(=O)(=O)c3ccc(Cl)cc3)cc1)C1=C(CCCC1=O)O2 |  | 7.08 µM (active)
30 | Cn1c2c(c(=O)n(C)c1=O)CN(CCN1CCNCC1)CN2 | -8.52% | 
31 | Cc1cccc(OCC(=O)NNC(=O)CSc2ncc(C#N)c(N)n2)c1 | -30.1% | 
32 | COc1ccc(Oc2nc(C)cc(C)c2S(=O)(=O)c2ccc(C)cc2)cc1 |  | 14.1 µM (active)
33 | CC1CC(=O)c2cnc(N)nc2C1 (configuration not stated) | -14.6% | 
34 | COc1ccc(-n2nnnc2SCC(=O)Nc2ccccc2)cc1 | -16.3% | 
35 | Cc1ccc(OCC(=O)NNC(=O)c2cccnc2)cc1 | 0.128% | 
36 | CCNC(=S)NNC(=O)c1cccc(Br)c1 |  | inactive
37 | Cc1nc2cnc(Nc3ccccc3)nc2n(CCc2ccccc2)c1=O | -14.1% | 
38 | CCS(=O)(=O)N1CCCC(C(=O)NCCCOC(C)C)C1 (configuration not stated) | -14.2% | 
39 | CCSc1nnc(NC(=O)COc2ccc3ccccc3c2)s1 |  | 0.224 µM (active)
40 | COc1cccc(C2C(C(=O)c3cc4ccccc4o3)=C(O)C(=O)N2c2cc(C)on2)c1OC (configuration not stated) |  | 14.1 µM (active)
41 | CCC(=O)O[C@@H]1[C@H](C)O[C@H](O[C@H]2[C@@H](N(C)C)[C@H](O)[C@@H](O[C@@H]3[C@@H](CC=O)C[C@@H](C)[C@@H](O)/C=C\C=C/C[C@@H](C)OC(=O)C[C@@H](OC(=O)CC)[C@H]3OC)O[C@H]2C)C[C@]1(C)O | 4.08% [at 25.6 µM] | 
42 | Cc1cccc(N(CC(=O)NCCSCc2ccco2)S(=O)(=O)c2ccccc2)c1 |  | 4.47 µM (active)
43 | NCCSCCC(=O)O | -9.49% [at 11.4 µM] | 
44 | O=C(O)/C=C\C(=O)Nc1ccc2c(c1)C(=O)c1cc(F)ccc1-2 | -23.6% [at 11.4 µM] | 
45 | COc1cccc(/C(O)=C2/C(=O)C(=O)N(c3cc(C)on3)C2c2cccs2)c1 (configuration not stated) |  | 14.1 µM (active)
46 | CC(=O)OC1CCC(OC(C)=O)c2c1n([O-])c(C)c(C)[n+]2=O (configuration not stated) | -6.01% | 
47 | O=C(O)C1CCN(c2ncnc3ccc(-c4ccccc4C(F)(F)F)cc23)CC1 | 4.43% [at 2.29 µM] | 

Reference: PubChem BioAssay AID1851 (National Center for Advancing Translational Sciences (NCATS), 2009)
